Laboratory results from PubChem BioAssay AID504861 (Broad Institute, 2011).
Out of some 1,200 compounds screened, about 290 (24%) were called active. Inconclusive results (about 3%) are left out. A selection follows. Measured potencies and affinities stand elsewhere. Values without a mark were called inactive.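 How the source made its calls: active means compounds lowering cell viability signal with fitted half-maximal concentration at most ten times their highest tested concentration; inconclusive means flat fit with 30 to 70% signal loss, or poor fit; inactive means the rest.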

Assay: HEK293T cell viability reduction, dose response, cytotoxicity control for LMP1 NF-kB inhibitor project, CellTiter-Glo luminescence, cherry-picks (AID 504861)
Conditions: CellTiter-Glo ATP luminescence, 48 h; series mostly up to 26 µM; activity change, negative = cytotoxicity: at the top concentration

Row | Structure (SMILES) | activity change, negative = cytotoxicity [%]
1 | CC(=O)Nc1ccc(S(=O)(=O)N2CCCC2)cc1 | 10
2 | CC(=O)Nc1nc(C)c(-c2csc(Nc3cccc([N+](=O)[O-])c3)n2)s1 | -0.558
3 | Nc1ccn([C@@H]2O[C@H](CO)[C@@H](O)C2O)c(=O)n1 (stereo not given in full) | 1.52
4 | CCOC(=O)N1CCN(C(=O)C2CCC(=O)N(Cc3ccccc3OC)C2)CC1 (stereo not given) | 4.09
5 | Cc1csc(NC(=O)c2ccc(N3CCCC3=O)cc2)n1 | -6.07
6 | COc1ccc(/C=C2\SC(=O)N(CCCC(=O)Nc3ccc(C(=O)O)cc3)C2=O)cc1 | 1.35
7 | O=C1/C(=C/c2ccncc2)SC(=S)N1Cc1ccccc1 | 3.49
8 | COc1ccccc1NC(=O)CC(c1ccc(OC(C)C)cc1)c1ccccc1OC (stereo not given) | 3.18
9 | Brc1ccc(-c2csc(N3CCCCCC3)n2)cc1 | 14.6
10 | CC(C)(O)C#Cc1ccc([C@@H]2C[C@H]3CN(c4ccccc4)C(=O)[C@]34CCCN24)s1 | -8.23
11 | CN(C1CCCCC1)S(=O)(=O)c1ccc(C(=O)N2CCN(c3nc4ccccc4s3)CC2)cc1 | 3.38
12 | Cc1cccc(NC(=S)N=Nc2c(O)n(C)c3ccc(S(=O)(=O)N4CCOCC4)cc23)c1 | 8.1
13 | CC(CCc1ccco1)N(C)S(=O)(=O)c1csc(C(N)=O)c1 (stereo not given) | 3.06
14 | CCC(=O)NC(c1ccc(C)cc1)c1cc(Cl)c2cccnc2c1O (stereo not given) | 4.72
15 | O=C(Nc1ccncc1)OCc1ccccc1 | -5.71
16 | CS(=O)(=O)N(CC(=O)Nc1ccc(F)cc1F)C1CCCCC1 | 7.69
17 | COc1ccc(-c2cc3nc4n(c(=O)c3s2)CCC4)cc1 | -0.959
18 | O=C(N/N=C(/CC(=O)c1cccs1)C(F)(F)F)c1ccc(O)cc1 | 13.8
19 | CC(C)(C)c1ccc(C(=O)N2CCC(=O)N(C(CO)Cc3ccccc3)CC2)cc1 (stereo not given) | 1.74
20 | COc1ccc(-n2c(C)c(C(C)=O)c3cc(OC(C)=O)ccc32)cc1 | -3.31
21 | O=c1nc(N/N=C/C=C/c2ccccc2)cn[nH]1 | 13.1
22 | COc1ccc2cc3c(N)nn(C(=O)c4cccc([N+](=O)[O-])c4)c3nc2c1 | 8.36
23 | CCCc1cc(=O)[nH]c(SCC(=O)NC2CCCCC2)n1 | 0.135
24 | O=Cc1cc(OCc2ccccc2)ccc1[B-](F)(F)F | 17.3
25 | C[C@@H]1CN([C@@H](C)CO)S(=O)(=O)c2ccc(/C=C/c3ccccc3)cc2O[C@@H]1CN(C)Cc1ccc(C(=O)O)cc1 | -12.6
26 | c1csc(CNc2ncnc3ccc(-c4ccoc4)cc23)c1 | -9.02
27 | CC(=O)OCC(=O)[C@@]1(O)CC[C@H]2[C@@H]3CCC4=CC(=O)CC[C@]4(C)[C@H]3[C@@H](O)C[C@@]21C | 1.32

Row | Structure (SMILES) | activity change, negative = cytotoxicity [%]
28 | O=C(NCCc1ccccc1)c1ccccc1Cl | 5.61
29 | COc1ccccc1-c1nnc(Sc2nc([N+](=O)[O-])nn2C)o1 | -10.5
30 | Cc1ccc(NC(=O)/C=N/OCC(=O)NCc2ccccc2Cl)cc1 | 4.14
31 | CSc1ccccc1C(=O)N1CCC2(CC1)CC(=O)c1ccccc1O2 | -2.08
32 | CSc1nc(N)nc(SCC(=O)C23CC4CC(CC(C4)C2)C3)c1C#N | -8.4
33 | COc1cc2c(=O)n(CC3CCCO3)c(=O)n(CC(=O)Nc3cccc(Cl)c3)c2cc1OC (stereo not given) | 4.18
34 | O=[N+]([O-])c1ccc(/C=N/Nc2cc(Cl)nc(-c3ccccc3)n2)cc1 | 3.89
35 | Cc1nn(C(C)(C)C)c(C)c1/C=N/OC(=O)Nc1ccc(Cl)c(Cl)c1 | 7.48
36 | COc1ccc(-c2csc3ncnc(NCCN4CCOCC4)c23)cc1 | 7.69
37 | CCOc1ccc(-c2cc(C(=O)N/N=C/c3ccc(O)cc3)c3ccccc3n2)cc1 | -1.88
38 | COc1ccc2cc(-c3cc(C(=O)OCC(=O)NC4CCS(=O)(=O)C4)c4ccccc4n3)ccc2c1 (stereo not given) | -0.211
39 | O=S(=O)(N/N=C/c1ccccc1F)c1ccccc1 | 10.4
40 | Cc1cc(N2CCOCC2)c2c(N)c(Br)cc(C)c2n1 | -2.56
41 | C=CCn1c(=O)/c(=C/c2ccc(Cl)cc2)s/c1=C(\C#N)c1nnc2n1CCCCC2 | 4.2
42 | NC(=O)CC(NC(=O)c1ccccc1)c1ccc(NC2CCN(Cc3ccccc3)CC2)c([N+](=O)[O-])c1 (stereo not given) | -1.78
43 | C=CCN1CCN(C(CC(C)C)c2nnnn2CCOC)CC1 (stereo not given) | 10.7
44 | CCC(C)(C)NC(=O)C(c1ccc(F)cc1)N(CCOC)C(=O)CCC(=O)Nc1nccs1 (stereo not given) | -8.1
45 | O=C(CCS(=O)(=O)c1ccccc1)Nc1nccs1 | 4.41
46 | CCC(=O)OC1c2ccccc2C(=O)N1Cc1ccccc1 (stereo not given) | 3.57
47 | COc1ccc(S(=O)(=O)N2CCN(CC(=O)Nc3cc(OC)cc(OC)c3)CC2)cc1 | 9.62
48 | COC(=O)C1=C(C(=O)c2ccccc2)C(c2ccccc2)n2nnnc2N1 (stereo not given) | 5.26
49 | O=C(CN1C(=O)CCOc2ccccc21)Nc1ccc(Cl)c(S(=O)(=O)N2CCOCC2)c1 | -1.24
50 | CCCCCCCCOC(=O)/C=C/c1c(C)[nH]c(=O)[nH]c1=O | 4.83
51 | Cc1c(NC(=O)c2cc(-c3cccs3)nc3ccccc23)c(=O)n(-c2ccccc2)n1C | -9.52
52 | Cn1cccc1/C=C1\CC(C(C)(C)C)C/C(=C\c2cccn2C)C1=O (stereo not given) | 5.18
53 | O=C(c1ccc(COc2ccccc2Cl)o1)N1CCCC1 | 3.19
54 | COC(=O)CN(c1ccccc1F)S(=O)(=O)c1ccc(C)cc1 | 1.16

Row | Structure (SMILES) | activity change, negative = cytotoxicity [%]
55 | CCCCCCNC(=O)O[C@]12C[C@@H](C(=O)OC)[C@@H](C(=O)OC)C[C@@]1(O)CN(S(=O)(=O)c1ccc(C)cc1)C2 | 3.74
56 | COc1ccc(-c2[nH]ncc2-c2ccc3c(c2)OCCO3)c(O)c1 | 5.3
57 | N#CC1=C(N)OC2=C(C(=O)CCC2)C12C(=O)N1CCCc3cccc2c31 (stereo not given) | 18.7
58 | COC(CNC(=O)c1ccc(N2CCC3(CC2)OCCO3)c([N+](=O)[O-])c1)OC | 21.8
59 | COc1ccc(C)cc1S(=O)(=O)N(CC(=O)Nc1cc([N+](=O)[O-])ccc1C)c1ccc(C)c(C)c1 | 14.1
60 | Cc1cc(C(=O)COC(=O)c2cccc(NS(C)(=O)=O)c2)c(C)n1CC1CCCO1 (stereo not given) | -1.07
61 | O=C(O)c1cccc(NC(=O)c2cn(-c3ccccc3)nc2-c2ccc(F)cc2)c1 | -2.08
62 | Cc1ccc(C(=O)Nc2ncc3c(Cl)cccc3n2)cc1 | -4.06
63 | CCn1c(CCNC(=O)c2ccc(OC)cc2)nnc1SCc1ccc(Cl)cc1Cl | -1.26
64 | CC(C)(C)c1ccc(-c2noc(CCC(N)=O)n2)cc1 | 4.9
65 | CCOC(=O)c1cn2nc(N3CCCC3)ccc2n1 | -3.72
66 | O=C(Nc1cccc(Cl)c1)Nc1cccc(C(=O)O)c1 | 4.19
67 | Cc1ccc(NC(=S)NCc2cccs2)cc1 | 6.68
68 | Cc1ccc(NC(=O)C(=O)Nc2ccccn2)cc1 | -1.38
69 | S=C(NN=C1C2CC3CC(C2)CC1C3)Nc1ccccc1 | 7.44
70 | CNC1(C)[C@H]2CC[C@H](C2)C1(C)C (stereo not given in full) | -0.979
71 | CC(=O)c1cccc(NC(=O)Nc2ccc(C(=O)N3CCOCC3)cc2)c1 | -7.4
72 | CCCCCc1ccc(-c2ccc(/C=C/C(=O)O)cc2)nc1 | -2.31
73 | COc1ccc(-c2nc(C)ncc2-c2ccccc2)c(O)c1 | -3.21
74 | Cc1ccc(N(Cc2cc3ccccc3[nH]c2=O)C(=O)c2ccco2)c(C)c1 | 7.35
75 | O=C(O)c1cccc(Nc2ccnc(Nc3cccc(C(=O)O)c3)n2)c1 | -5.64
76 | CCN(C(=O)CSc1nnc(Nc2cccc(C)c2C)s1)C1CCS(=O)(=O)C1 (stereo not given) | 15.3
77 | COc1ccc(-c2nc(CN3CCC(C(=O)N4CCOCC4)CC3)c(C)o2)cc1C | -0.49
78 | Cc1cc(C)c2sc(NC(=O)C3CC3)nc2c1 | 4.24
79 | CCOC(=O)Oc1c(OC)cc(C(=O)O[C@@H]2C[C@@H]3CN4CCc5c([nH]c6cc(OC)ccc56)[C@H]4C[C@@H]3[C@H](C(=O)OC)[C@H]2OC)cc1OC | -5.9
80 | Nc1ccn([C@@H]2O[C@H](CO)[C@@H](O)[C@@H]2O)c(=O)n1 | 0.472
81 | Cc1cc(N2CCCC2=O)cc(C)c1S(=O)(=O)Nc1c(C)nn(C)c1C | 1.46

Row | Structure (SMILES) | activity change, negative = cytotoxicity [%]
82 | Cn1cccc1-c1cc(C(=O)N2CCc3c([nH]c4ccccc34)C2c2ccccn2)[nH]n1 (stereo not given) | -10.6
83 | COc1ccc(-c2oc3ncnc(NCCN4CCOCC4)c3c2-c2ccc(OC)cc2)cc1 | 2.98
84 | CSc1nc(C)nc2c1c(=O)n(C)c(=O)n2C | 8.38
85 | Cc1ccc(/C=C/c2nc3ccccc3s2)s1 | -11.8
86 | Cn1cc(CC(=O)NCCCN2CCCC2)c2ccccc21 | 3.13
87 | CCc1cc(Cl)c(OC)c(C(=O)NC[C@@H]2CCCN2CC)c1O | -6.38
88 | c1ccc2c3c([nH]c2c1)C(C1CCCCC1)N(Cc1ncc[nH]1)CC3 (stereo not given) | 1.16
89 | Cc1ccc(C(=O)Nc2sc(Cc3ccc4c(c3)OCO4)c(C)c2C(N)=O)cc1 | 6.6
90 | CCN(CC)c1ccc(NC(=O)c2cccc(F)c2)c(C)c1 | 1.9
91 | Cn1ncc(Cl)c1C(=O)NC1CCCC1 | 7.6
92 | O=C(Nc1ccc(N2CCOCC2)cc1)c1cnccn1 | 1.13
93 | COc1ccccc1N1CCN(CCCNC(=O)C2CCCN(c3ncnc4c3nc3n4CCCCC3)C2)CC1 (stereo not given) | -8.21
94 | CNC(=O)c1[nH]cnc1C(=O)N[C@@H](CCCCNC(=O)OC(C)(C)C)C(=O)OC(C)(C)C | 1.6
95 | CCOC(=O)c1c(-n2cccc2)sc2c1CCCC2=O | 7.85
96 | Cc1ccccc1C(=O)c1c[nH]c(C(=O)NCc2ccco2)c1 | 12.1
97 | O=c1c2cnn(-c3ccccc3)c2nc(-c2cccs2)n1-c1ccc(Cl)cc1 | -3.75
98 | Cc1ccc(OCC(=O)NNC(=S)NC(=O)C2CCCCC2)c(C)c1 | -1.86
99 | N#Cc1c(NC(=O)CCCC(=O)O)sc2c1CCCCC2 | 7.69
100 | COC(=O)CCNc1ccc2c(c1)OCCO2 | -7.17
101 | COc1ccc(C(=O)OCC(=O)c2c[nH]c3ccccc23)cc1OC | 0.68
102 | Clc1ccc(-c2nnc(NC3=NCCCCC3)o2)cc1 | -3.14
103 | O=C(O)c1ccc(-n2cncn2)c([N+](=O)[O-])c1 | 0.957
104 | CN(C)c1ccnc2sc(C(N)=O)c(N)c12 | 2.86
105 | Cc1ccc(CNC(=O)C2CCN(S(=O)(=O)c3c(C)noc3/C=C/c3ccco3)CC2)cc1 | 2.54
